# Reference: the supplement of paper PMC4683952
# Where a name gives a salt, the structure may show the parent alone. Among all 1,200 compounds or so, about 50 (4%) showed activity. Shown is part of a subset that was picked to be rich in actives. A number with no mark means an inactive call. Rule as the data show it: all actives reach 1.3 or more but so do some inactives.
# System: Lgr5 (MarsCy1-Lgr5-EGFP, U2OS)
# Experiment: cell-surface Lgr5 expression (SCi1 fluorescence, background-subtracted) relative to WT DMSO (fold of DMSO control); higher = more Lgr5 at the plasma membrane, active = hit call of the paper
# Settings: U2OS MarsCy1-Lgr5-EGFP stable; treatment time: overnight; 16 µM; library: Johns Hopkins Clinical Compound Library
row,Structure (SMILES),cell-surface Lgr5 expression
1,CCC(=O)O[C@H]1[C@H](O[C@@H]2[C@@H](C)[C@H](O[C@H]3C[C@@](C)(OC)[C@@H](O)[C@H](C)O3)[C@@H](C)C(=O)O[C@H](CC)[C@@](C)(O)[C@H](O)[C@@H](C)C(=O)[C@H](C)C[C@@]2(C)O)O[C@H](C)C[C@@H]1N(C)C [Erythromycin estolate],0.567
2,CCOc1ccc2nc(S(N)(=O)=O)sc2c1 [Ethoxzolamide (6-Ethoxy-2-benzothiazolesulfonamide)],1.15
3,CCN1CCCC1CNC(=O)c1cc(S(N)(=O)=O)ccc1OC (racemic) [Sulpiride (+/-)-],1.07
4,CCc1cc(Cl)c(OC)c(C(=O)NC[C@@H]2CCCN2CC)c1O [Eticlopride hydrochloride (S)],1.52 (active)
5,O=C([O-])C(=O)[O-].O=C([O-])C(=O)[O-].O=C([O-])C(=O)[O-].[Ce+3].[Ce+3] [Cerium oxalate],1.08
6,COC(=O)c1ccc(O)c2nc3c(C=O)c(O)cc(O)c3nc12 [Lomofungin],0.884
7,COc1ccnc(C[S+]([O-])c2nc3cc(OC(F)F)ccc3[nH]2)c1OC (stereo not given) [Pantoprazole],1.01
8,OC(CCCN1CCC(O)(c2ccc(Cl)cc2)CC1)c1ccc(F)cc1 (stereo not given) [Haloperidol metabolite II],1.18
9,CCCCCCCCCCCCCCc1ccc(S(=O)(=O)O)cc1.OCl [Oxychlorosene],0.635
10,C[C@@H]1C[C@H]2[C@@H]3CCC4=CC(=O)C=C[C@]4(C)[C@@]3(F)[C@@H](O)C[C@]2(C)[C@H]1C(=O)CO,1.41
11,C[C@H]1C[C@H]2[C@@H]3CCC4=CC(=O)C=C[C@]4(C)[C@@]3(Cl)[C@@H](O)C[C@]2(C)[C@@]1(O)C(=O)CO [Beclomethasone],1.36 (active)
12,CC(=O)OCC(=O)[C@@]1(O)[C@@H](C)C[C@H]2[C@@H]3CCC4=CC(=O)C=C[C@]4(C)[C@@]3(F)[C@@H](O)C[C@@]21C,1.59 (active)
13,CC(=O)OCC(=O)[C@@]1(O)[C@@H](C)C[C@H]2[C@@H]3CCC4=CC(=O)C=C[C@]4(C)[C@@]3(F)[C@@H](O)C[C@@]21C [Betamethasone 21-acetate],1.53 (active)
14,C[C@H]1C[C@H]2[C@@H]3CCC4=CC(=O)C=C[C@]4(C)[C@@]3(F)[C@@H](O)C[C@]2(C)[C@@]1(O)C(=O)CO,1.45 (active)
15,C[C@H]1C[C@H]2[C@@H]3CCC4=CC(=O)C=C[C@]4(C)[C@@]3(F)[C@@H](O)C[C@]2(C)[C@@]1(O)C(=O)COP(=O)(O)O [Betamethasone sodium phosphate],1.35 (active)
16,C[C@@H]1C[C@H]2[C@@H]3CCC4=CC(=O)C=C[C@]4(C)[C@@]3(F)[C@@H](O)C[C@]2(C)[C@@]1(O)C(=O)COP(=O)(O)O,1.26
17,O=P([O-])([O-])O.[K+].[K+] [Potassium phosphate dibasic],1.09
18,O.O.O.O.O.O.[Br-].[Br-].[Sr+2] [Strontium bromide hexahydrate],0.469
19,"Nc1ccc2cc3ccc(N)cc3nc2c1 [Proflavine hemisulfate salt hydrate, powder]",1.06
20,CCCCCCCCCCCCCCCCCC(=O)[O-].CCCCCCCCCCCCCCCCCC(=O)[O-].[Zn+2] [Zinc stearate],0.658

row,Structure (SMILES),cell-surface Lgr5 expression
1,C=CC[N+]1([C@H]2C[C@H]3[C@@H]4CC[C@H]5C[C@H](O)[C@@H](N6CCOCC6)C[C@]5(C)[C@H]4CC[C@]3(C)[C@H]2OC(C)=O)CCCC1 [Rocuronium bromide (Zemuron)],1.2
2,CCCCC(C)(O)C/C=C/[C@H]1[C@H](O)CC(=O)[C@@H]1CCCCCCC(=O)OC (mixture of isomers) [Misoprostol],1.07
3,O=C(Cc1cccs1)N[C@@H]1C(=O)N2C(C(=O)O)=C(/C=C/c3ccc([N+](=O)[O-])cc3[N+](=O)[O-])CS[C@H]12 [Nitrocefin],0.867
4,CCOC(C)OCC [Acetal],1.06
5,CC(=O)O[C@]1(C(C)=O)CC[C@H]2[C@@H]3C=C(Cl)C4=CC(=O)CC[C@]4(C)[C@H]3CC[C@@]21C [Chlormadinone acetate],1.09
6,CC(=O)O[C@]1(C(C)=O)CC[C@H]2[C@@H]3C=C(C)C4=CC(=O)CC[C@]4(C)[C@H]3CC[C@@]21C [Megestrol Acetate],1.29
7,C=C1C[C@H]2[C@@H]3C=C(C)C4=CC(=O)CC[C@]4(C)[C@H]3CC[C@]2(C)[C@@]1(OC(C)=O)C(C)=O [Melengestrol acetate],1.58 (active)
8,CO[C@H]1C=CO[C@@]2(C)Oc3c(C)c(O)c4c(O)c(c(C=O)c(O)c4c3C2=O)NC(=O)C(C)=CC=C[C@H](C)[C@H](O)[C@@H](C)[C@@H](O)[C@@H](C)[C@H](OC(C)=O)[C@@H]1C [3-formyl Rifamycin],1.12
9,O=C([O-])[O-].[Ca+2] [Calcium carbonate],0.936
10,COC(=O)Nc1nc2cc([S+]([O-])c3ccccc3)ccc2[nH]1 (stereo not given) [Oxfendazole],1.18
11,O=[N+]([O-])c1ccc(O)cc1 [4-Nitrophenol],1.17
12,[Na+].[OH-] [Sodium hydroxide],0.75
13,COc1ccc2cc(CCC(C)=O)ccc2c1 [Nabumetone],1.32 (active)
14,COc1ccc2cc([C@H](C)C(=O)O)ccc2c1 [Naproxen sodium],1.03
15,"COc1ccc(C(=O)c2ccccc2O)c(O)c1 [Dioxybenzone (2,2'-Dihydroxy-4-methoxybenzophenone)]",0.985
16,COc1ccc2cc([C@H](C)C(=O)O)ccc2c1 [Naproxen (s-6-methoxy methyl 2-naphthalene acetic acid)],0.783
17,O=C([O-])C[NH+](CC(=O)[O-])CC(=O)[O-].O=C([O-])C[NH+](CC(=O)[O-])CC(=O)[O-].O=C([O-])C[NH+](CC(=O)[O-])CC(=O)[O-].[Na+].[Na+].[Na+].[Na+].[Na+].[Na+].[Na+].[O]=[Bi][O]C(=O)C[NH+](CC(=O)[O-])CC(=O)[O-] [Bismuth Sodium Triglycollamate (Nitrilotriacetic acid)],1.08
18,COc1ccc2[nH]c([S+]([O-])Cc3ncc(C)c(OC)c3C)nc2n1 (stereo not given) [Tenatoprazole],1.17
19,[I-].[Na+] [Sodium iodide],1.13
20,"C[C@@H](C1=C(CCN(C)C)Cc2ccccc21)c1ccccn1 [Dimethindene (S, +) maleate]",1.32

row,Structure (SMILES),cell-surface Lgr5 expression
1,CCCCCCCCCCCCN [Dodecylamine],0.823
2,CCCCCCCCCCCC[N+](C)(C)Cc1ccccc1,0.391
3,C[N+](C)(CCOc1ccccc1)Cc1ccccc1.O=C([O-])c1cc2ccccc2cc1O [Bephenium hydroxy-naphthoate],1.05
4,Cc1cc(C(C)(C)CC(C)(C)C)ccc1OCCOCC[N+](C)(C)Cc1ccccc1 [Methylbenzethonium chloride],1.67 (active)
5,CC(=O)SCC(Cc1ccccc1)C(=O)NCC(=O)OCc1ccccc1 (stereo not given) [Racecadotril],1.24
6,N.O=C(O)CC(O)(CC(=O)O)C(=O)O.[Fe+3] [Ferric ammonium citrate],1.06
7,N=C(N)N [Guanidine hydrochloride],0.767
8,O.O.O.O.O.O.O.O=S(=O)([O-])[O-].[Mg+2] [Magnesium sulfate],1.04
9,C=CC1=C(C(=O)O)N2C(=O)[C@@H](NC(=O)/C(=N\O)c3csc(N)n3)[C@H]2SC1 [Cefdinir],1.06
10,O=C(O[C@@H]1Cc2c(O)cc(O)cc2O[C@@H]1c1ccc(O)c(O)c1)c1cc(O)c(O)c(O)c1 [Epicatechin gallate (-)],1.14
11,NCCc1ccc(O)c(O)c1 [Dopamine (3-Hydroxytyramine hydrochloride)],1.51 (active)
12,NCCc1ccc(O)c(O)c1 [3-hydroxytyramine (Dopamine)],1.43 (active)
13,"N[C@@H](Cc1ccc(O)c(O)c1)C(=O)O [Levodopa (L-beta-3,4-Dihydroxyphenylananine)]",0.449
14,"C[C@](N)(Cc1ccc(O)c(O)c1)C(=O)O [Methyl-DOPA (alpha-methyl-L-beta-3,4-dihydroxyphenylalanine)]",0.929
15,CC(=O)N[C@@H](CCC(N)=O)C(=O)O [Aceglutamide (N-acetyl-L-glutamine)],1.2
16,CN1CC(O)C2=C/C(=N/NC(N)=O)C(=O)C=C21 (stereo not given) [Carbazochrome (Adrenochrome semicarbazone)],1.16
17,Cc1cc(N)c2ccccc2c1O [Vitamin K5 hydrochloride],0.778
18,O=P([O-])(O)O.[K+] [Potassium phosphate monobasic],1.24
19,C[C@@H]1C[C@H]2[C@@H]3C[C@H](F)C4=CC(=O)C=C[C@]4(C)[C@@]3(F)[C@@H](O)C[C@]2(C)[C@@]1(O)C(=O)CO [Flumethasone],1.48 (active)
20,C[C@@H]1C[C@H]2[C@@H]3C[C@H](F)C4=CC(=O)C=C[C@]4(C)[C@@]3(F)[C@@H](O)C[C@]2(C)[C@@]1(O)C(=O)COC(=O)C(C)(C)C [Flumethasone pivalate],1.37 (active)
